A short description of test [1]: anti-His antibody binders, primary screen, artefact control for SMM control protein annotation, biochemical, small-molecule microarray, 635 nm fluorescence (AID 1128).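 Further: score merges feature fluorescence with signal-to-noise for each printed compound spot.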 To be noted: anti-His Alexa647 antibody binding, higher = more signal.
Test [2] has as its system Human papillomavirus type 1a E7 protein (residues 1-88). Put plainly: HPV1a E7 small-molecule binders, primary screen, biochemical, small-molecule microarray, residues 1-88, 635 nm (AID 1129). The conditions noted are these: small-molecule microarray binding, fluorescence 635 nm; higher = more signal.
Test [3] concerns the target Focal adhesion kinase 1 (Homo sapiens) (UniProt Q05397). Description: small-molecule microarray binders of FAK, primary screen, biochemical, 635/667 nm fluorescence, BSA, DTT (AID 1130).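 Further: composite of spot emission at 667 nm and signal to noise over triplicate slides.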 To be noted: PTK2 binding, 635 nm fluorescence, higher = more signal.
The subject of test [4] is Fibrinogen (Alexa647-labelled). Description: fibrinogen binders on compound microarrays, profiling panel, artefact control for SMM control-protein annotation, biochemical, small-molecule microarray, 635/667 nm fluorescence (AID 1131).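 Further: z-score merges 667 nm fluorescence with per-spot signal-to-noise over triplicate slides.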 The conditions noted are these: fibrinogen-A647 binding fluorescence, higher = more signal.
Test [5] concerns the target Follistatin (Homo sapiens) (UniProt P19883). Description: follistatin binders on small-molecule microarrays, primary screen, biochemical, small-molecule microarray, 635/667 nm fluorescence (AID 1132). The conditions noted are these: FST binding, 635 nm fluorescence, higher = more signal.
Test [6] has as its target Fibroblast growth factor 2 (Homo sapiens) (UniProt P09038). Description: FGF2 binders on small-molecule microarrays, primary screen, biochemical, small-molecule microarray, 635/667 nm fluorescence (AID 1133). The conditions noted are these: small-molecule microarray binding, FGF2, fluorescence 635/667; higher = more signal.
A short description of test [7]: mitochondrial membrane potential change in A549 cells, profiling panel, cell-based, JC-1 fluorescence, basal, 24 h, 100 nL (AID 1138).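 Further: A549 lung adenocarcinoma cells under basal conditions with no added stimulus; test concentration not given here.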 To be noted: higher = more signal.
Another test has as its system Lefty1. Put plainly: Lefty1 binders on small-molecule microarrays, primary screen, biochemical, small-molecule microarray, 635/667 nm fluorescence (AID 1139). The conditions noted are these: small-molecule microarray binding, fluorescence 635/667; higher = more signal.
The subject of test [8] is wheat germ agglutinin (Triticum aestivum), Alexa647-labelled. Description: wheat germ agglutinin binders on compound microarrays, profiling panel, artefact control for SMM control-protein annotation, biochemical, small-molecule microarray, 635/667 nm fluorescence (AID 1140).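 Further: score merges 667 nm feature emission with signal to noise over triplicate slides.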 To be noted: WGA-A647 binding, 635 nm fluorescence, higher = more signal.
Test [9] concerns the target Luciferin 4-monooxygenase (Photinus pyralis) (UniProt P08659). Put plainly: firefly luciferase enzyme inhibitors, primary screen, biochemical, luminescence, purified enzyme, 2006 set (AID 1141).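 Further: cell-free assay with purified firefly luciferase at 100 ng per well in PBS; test concentration not given here.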 To be noted: SteadyGlo luminescence, 30 min, higher = more signal, called active from +8 up or from −8 down.

The source made the active and inactive calls.

Chain of Follistatin (Homo sapiens) (P19883 whole entry, looked up): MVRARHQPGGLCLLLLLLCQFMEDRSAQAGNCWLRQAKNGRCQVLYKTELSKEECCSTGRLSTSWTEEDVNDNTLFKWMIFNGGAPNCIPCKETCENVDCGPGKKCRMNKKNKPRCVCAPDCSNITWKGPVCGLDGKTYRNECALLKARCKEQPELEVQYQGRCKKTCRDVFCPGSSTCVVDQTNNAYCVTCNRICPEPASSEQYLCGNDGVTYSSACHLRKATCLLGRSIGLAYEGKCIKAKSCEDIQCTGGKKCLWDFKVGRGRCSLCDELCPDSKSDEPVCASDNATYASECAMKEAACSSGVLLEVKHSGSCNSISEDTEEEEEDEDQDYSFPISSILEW
Chain of Luciferin 4-monooxygenase (Photinus pyralis) (P08659 whole entry, looked up): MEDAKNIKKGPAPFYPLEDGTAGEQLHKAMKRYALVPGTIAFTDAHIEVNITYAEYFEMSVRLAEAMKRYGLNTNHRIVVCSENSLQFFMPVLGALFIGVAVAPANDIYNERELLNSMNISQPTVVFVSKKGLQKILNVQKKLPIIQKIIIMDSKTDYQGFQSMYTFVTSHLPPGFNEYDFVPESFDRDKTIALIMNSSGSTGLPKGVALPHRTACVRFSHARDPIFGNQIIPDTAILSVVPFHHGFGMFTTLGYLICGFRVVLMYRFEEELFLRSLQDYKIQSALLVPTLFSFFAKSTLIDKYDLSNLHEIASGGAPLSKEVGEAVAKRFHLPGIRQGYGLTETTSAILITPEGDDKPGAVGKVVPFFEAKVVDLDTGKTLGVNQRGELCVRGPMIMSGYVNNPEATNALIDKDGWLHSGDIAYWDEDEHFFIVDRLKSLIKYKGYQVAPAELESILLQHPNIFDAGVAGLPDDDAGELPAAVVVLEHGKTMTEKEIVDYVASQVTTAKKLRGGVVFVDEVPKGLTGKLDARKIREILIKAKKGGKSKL
Chain of Fibroblast growth factor 2 (Homo sapiens) (P09038 whole entry, looked up): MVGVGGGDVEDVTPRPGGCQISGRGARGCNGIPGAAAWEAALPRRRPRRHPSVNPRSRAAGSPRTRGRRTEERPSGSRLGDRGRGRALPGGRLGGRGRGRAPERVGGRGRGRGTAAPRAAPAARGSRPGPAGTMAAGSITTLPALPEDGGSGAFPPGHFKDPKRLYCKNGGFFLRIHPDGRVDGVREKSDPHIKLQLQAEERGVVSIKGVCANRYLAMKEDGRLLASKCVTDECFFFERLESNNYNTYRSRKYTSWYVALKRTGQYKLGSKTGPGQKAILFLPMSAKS
Chain of Focal adhesion kinase 1 (Homo sapiens) (Q05397 whole entry, looked up): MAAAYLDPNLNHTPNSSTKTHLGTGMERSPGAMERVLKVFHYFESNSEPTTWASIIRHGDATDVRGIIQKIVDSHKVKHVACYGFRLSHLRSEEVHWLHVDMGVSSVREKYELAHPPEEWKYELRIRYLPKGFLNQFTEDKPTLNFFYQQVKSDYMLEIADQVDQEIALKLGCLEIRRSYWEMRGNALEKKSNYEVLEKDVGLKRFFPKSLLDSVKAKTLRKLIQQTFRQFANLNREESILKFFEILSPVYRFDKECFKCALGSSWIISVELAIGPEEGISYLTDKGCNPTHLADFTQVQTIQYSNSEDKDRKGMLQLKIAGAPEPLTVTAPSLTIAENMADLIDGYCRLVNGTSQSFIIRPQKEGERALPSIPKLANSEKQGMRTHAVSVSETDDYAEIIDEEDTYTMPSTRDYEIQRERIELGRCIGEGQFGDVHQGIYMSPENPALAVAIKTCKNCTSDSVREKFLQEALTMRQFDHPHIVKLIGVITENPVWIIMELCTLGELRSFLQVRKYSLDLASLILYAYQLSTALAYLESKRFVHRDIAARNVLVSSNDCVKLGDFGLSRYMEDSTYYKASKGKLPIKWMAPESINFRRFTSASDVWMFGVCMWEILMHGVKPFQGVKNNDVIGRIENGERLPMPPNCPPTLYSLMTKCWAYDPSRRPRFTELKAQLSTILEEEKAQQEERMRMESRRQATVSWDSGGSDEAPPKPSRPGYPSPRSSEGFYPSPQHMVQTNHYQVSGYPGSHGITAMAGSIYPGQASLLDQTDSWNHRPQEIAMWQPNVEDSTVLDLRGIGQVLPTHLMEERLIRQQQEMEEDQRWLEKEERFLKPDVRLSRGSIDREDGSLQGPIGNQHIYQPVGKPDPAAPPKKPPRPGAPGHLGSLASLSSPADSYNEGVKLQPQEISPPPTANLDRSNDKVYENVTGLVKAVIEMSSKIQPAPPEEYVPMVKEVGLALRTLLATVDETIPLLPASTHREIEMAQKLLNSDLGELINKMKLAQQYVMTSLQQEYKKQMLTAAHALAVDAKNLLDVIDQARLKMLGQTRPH

On to `C=CCOC(=O)[C@@H]1[C@H]2C(=O)O[C@H](c3ccccc3)[C@H](c3ccccc3)N2[C@H](c2ccc(OCCOC(=O)[C@H]3C[C@H]4C(=O)N[C@@H](CC(C)C)C(=O)N4[C@H]3c3ccc(O)cc3)cc2)[C@@]12C(=O)Nc1ccc(I)cc12`, for which the composite z-score in [1] was found to be 2.17; in [2], 1.19; in test [3], 0.538; in [4], 0.623; in [5], 1.5; in [6], 1.87. In addition, the composite z-score with Lefty1 is 1.52; in test [8], 0.747. Also, the z-score is -0.176 in [7] and -0.646 (inactive) in [9].
`COC(=O)[C@@]1(Cc2ccccc2)[C@H]2c3cc(C(=O)N4CCCC4)n(C[C@H](O)CO)c3C[C@H]2CN1C(=O)c1ccccc1`: the composite z-score in test [1] is 1.39; in [2], 0.926; in test [3] it was 1.62; in test [4], -0.455; in test [5] it was -0.326; in [6], -0.978. For the same compound, the figures for the composite z-score (in the test with Lefty1; in test [8]) were -0.554 and 1.18, respectively. For the same compound, the z-score in test [7] is 0.577; in test [9] it was 1.22 (inactive).
In the case of `COCCOC(=O)N1C(=O)[C@@]2(c3cc(C#CCC(C(=O)OC)C(=O)OC)ccc31)[C@H](c1ccc(OCCO)cc1)N1[C@H](c3ccccc3)[C@H](c3ccccc3)OC(=O)[C@H]1[C@@H]2C(=O)N1CCN(c2ncccn2)CC1`, the composite z-score in test [1] was 1.94; in test [2], 1.25; in [3], -0.0555; in test [4] it was 0.947; in test [5], 1.36; in [6], 1.23. Further, the composite z-score in the test on Lefty1 stood at 1.29; in test [8], 0.939. For the same compound, the z-score in [7] is -1.48; in [9] it was -0.506 (inactive).
For `CC(=O)N1Cc2ccccc2C[C@]2(N=C(c3ccc(OCCCO)cc3)O[C@@H]2c2ccccc2)C1=O`, the composite z-score in [1] was 2.62; in test [2], 1.2; in test [3], 0.552; in test [4], 0.654; in test [5], 0.743; in test [6] it was 1.2. Besides, the values for the composite z-score (with Lefty1; in [8]) were 0.036 and 0.956, respectively. Besides, the z-score in test [7] was 0.638; in test [9], -2 (inactive).
For `O=C(CS)NCCCCCCNC(=O)[C@H]1C[C@H]2C(=O)N[C@@H](Cc3ccccc3)C(=O)N2[C@H]1c1cccc(OCCO)c1`, the composite z-score is 2.12 in [1]; 1.24 in test [2]; 0.127 in test [3]; 0.93 in test [4]; 1.39 in test [5]; 1.61 in test [6]. In addition, the figures for the composite z-score (with Lefty1; in test [8]) were 1.14 and 0.772, respectively. The z-score in test [7] was -0.66; in test [9] it was -1.91 (inactive).
Turning to `O=C1O[C@@H](c2ccccc2)[C@@H](c2ccccc2)N2[C@@H](c3ccccc3OCCO)[C@]3(C(=O)Nc4ccc(C#CC5=CCCCC5)cc43)[C@@H](C(=O)NC[C@H](O)c3ccccc3)[C@H]12`, the composite z-score in test [1] is 1.08; in test [2], 1.13; in test [3] it was 0.0363; in [4] it was 0.883; in test [5] it was 0.961; in test [6] it was 1.51. Moreover, the composite z-score with Lefty1 was 1.02; in test [8], -0.186. The z-score in [7] is -1.69; in [9] it was -1.32 (inactive).
As for `C=CCN1Cc2ccccc2C[C@@]2(N=C(c3ccc(OCCCO)cc3)O[C@H]2c2ccccc2)C1=O`, the composite z-score is 0.69 in test [1]; 1.24 in test [2]; 0.649 in test [3]; 0.801 in test [4]; 0.749 in [5]; 0.955 in [6]. The composite z-score in the test with Lefty1 is 0.0744; in test [8], 0.98. For the same compound, the z-score is 0.943 in test [7] and -0.668 (inactive) in test [9].
Turning to `[N-]=[N+]=Nc1ccccc1C[C@@]1(C(=O)O)N=C(c2ccc(OCCCO)cc2)O[C@@H]1c1ccccc1`, the composite z-score was 1.22 in test [1]; 0.749 in test [2]; 0.769 in test [3]; 0.997 in [4]; 0.247 in test [5]; -0.0664 in test [6]. Further, the composite z-score in the test on Lefty1 is -0.634; in test [8] it was 1.09. Moreover, the z-score in test [7] was 0.528; in [9], -0.972 (inactive).
`NCCCCCNC(=O)[C@@H]1C[C@@H]2C(=O)N[C@@H](CCCCN)C(=O)N2[C@@H]1c1cccc(OCCO)c1`: the composite z-score is 2.33 in test [1]; -0.0045 in test [2]; -0.214 in [3]; 0.101 in [4]; 1.17 in test [5]; 1.25 in test [6]. For the same compound, the figures for the composite z-score (in the test with Lefty1; in [8]) were 1.54 and 0.715, respectively. Further, the z-score in [7] was 0.844; in [9], 1.03 (inactive).
For the compound `CCC[C@@H]1C[C@@]1(CCC)[C@@H](NP(=O)(c1ccccc1)c1ccccc1)c1ccc(Cl)cc1`, the composite z-score is -0.649 in test [1]; -0.472 in test [2]; -0.371 in [3]; -0.428 in test [4]; -0.216 in test [5]; -0.475 in test [6]. Moreover, the composite z-score in the test with Lefty1 is -0.413; in test [8], -0.619. Also, the z-score in test [7] is -1.22; in test [9] it was 1.71 (inactive).
`O=C1NC(=O)C2C1C=CC(C(O)c1c(F)cccc1Cl)N2Nc1ccccn1` (stereo not given): the composite z-score in [1] was found to be 0.582; in [2] it was 0.257; in [3], 0.202; in [4], 0.776; in test [5] it was 0.477; in test [6], 0.731. Further, the composite z-score was -0.236 in the test with Lefty1 and 0.228 in test [8]. For the same compound, the figures for the z-score in test [7] and in [9] were 0.52 and -0.194 (inactive), respectively.
Consider `CCOC(=O)C[C@H]1[C@H](OC(=O)Cc2ccc3c(c2)OCO3)[C@@H](NC(=O)C2CCCCC2)c2cc(OCCCO)ccc2N1C(=O)c1ccc2ccccc2n1`, for which the composite z-score in test [1] is 0.0779; in test [2], 0.684; in test [3], 0.309; in test [4], 0.581; in test [5] it was 1.39; in [6] it was 1.71. The composite z-score was 0.816 with Lefty1 and -0.176 in test [8]. Moreover, the z-score is -0.678 in test [7] and 0.862 (inactive) in test [9].
`CCOC(=O)C[C@H]1[C@H](OC(=O)Cc2ccc3c(c2)OCO3)[C@@H](NC(=O)Cc2ccc(OC)cc2)c2cc(OCCCO)ccc2N1C(=O)c1ccccc1`: the composite z-score in [1] turned out to be 0.0506; in test [2] it was 0.814; in [3], 0.668; in test [4], 0.511; in [5] it was 0.41; in [6], 0.251. Also, the composite z-score in the test on Lefty1 is 0.389; in [8] it was 0.956. Further, the z-score was 1.57 in [7] and -0.566 (inactive) in test [9].
Regarding `[N-]=[N+]=NCc1ccccc1C[C@@]1(C(=O)NCCN2CCOCC2)N=C(c2ccc(OCCCO)cc2)O[C@@H]1c1ccccc1N=[N+]=[N-]`, the composite z-score in [1] is 1.4; in [2] it was 1.19; in test [3] it was 1.05; in [4], 0.957; in [5], 0.423; in test [6] it was -0.498. Moreover, the results for the composite z-score (with Lefty1; in test [8]) were -0.165 and 0.963, respectively. For the same compound, the z-score in test [7] was -0.183; in [9] it was -5.91 (inactive).

The values above are taken from PubChem BioAssay.
